The entries come from a sample that favours hits as a whole.
Dicer inh: inhibitors of human Dicer processing of pre-microRNA | Q9UPY3 | z-score at 25 µM | AID 1347074 | 6% of 47,000 active | cat-ELCCA pre-miR-21 Dicer processing, chemiluminescence; hits give high values; in the data active = z-score above about 3, passing the limit was not always enough;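 note: higher signal means more uncleaved substrate so more Dicer inhibition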
Target sequence (Q9UPY3 whole entry, looked up): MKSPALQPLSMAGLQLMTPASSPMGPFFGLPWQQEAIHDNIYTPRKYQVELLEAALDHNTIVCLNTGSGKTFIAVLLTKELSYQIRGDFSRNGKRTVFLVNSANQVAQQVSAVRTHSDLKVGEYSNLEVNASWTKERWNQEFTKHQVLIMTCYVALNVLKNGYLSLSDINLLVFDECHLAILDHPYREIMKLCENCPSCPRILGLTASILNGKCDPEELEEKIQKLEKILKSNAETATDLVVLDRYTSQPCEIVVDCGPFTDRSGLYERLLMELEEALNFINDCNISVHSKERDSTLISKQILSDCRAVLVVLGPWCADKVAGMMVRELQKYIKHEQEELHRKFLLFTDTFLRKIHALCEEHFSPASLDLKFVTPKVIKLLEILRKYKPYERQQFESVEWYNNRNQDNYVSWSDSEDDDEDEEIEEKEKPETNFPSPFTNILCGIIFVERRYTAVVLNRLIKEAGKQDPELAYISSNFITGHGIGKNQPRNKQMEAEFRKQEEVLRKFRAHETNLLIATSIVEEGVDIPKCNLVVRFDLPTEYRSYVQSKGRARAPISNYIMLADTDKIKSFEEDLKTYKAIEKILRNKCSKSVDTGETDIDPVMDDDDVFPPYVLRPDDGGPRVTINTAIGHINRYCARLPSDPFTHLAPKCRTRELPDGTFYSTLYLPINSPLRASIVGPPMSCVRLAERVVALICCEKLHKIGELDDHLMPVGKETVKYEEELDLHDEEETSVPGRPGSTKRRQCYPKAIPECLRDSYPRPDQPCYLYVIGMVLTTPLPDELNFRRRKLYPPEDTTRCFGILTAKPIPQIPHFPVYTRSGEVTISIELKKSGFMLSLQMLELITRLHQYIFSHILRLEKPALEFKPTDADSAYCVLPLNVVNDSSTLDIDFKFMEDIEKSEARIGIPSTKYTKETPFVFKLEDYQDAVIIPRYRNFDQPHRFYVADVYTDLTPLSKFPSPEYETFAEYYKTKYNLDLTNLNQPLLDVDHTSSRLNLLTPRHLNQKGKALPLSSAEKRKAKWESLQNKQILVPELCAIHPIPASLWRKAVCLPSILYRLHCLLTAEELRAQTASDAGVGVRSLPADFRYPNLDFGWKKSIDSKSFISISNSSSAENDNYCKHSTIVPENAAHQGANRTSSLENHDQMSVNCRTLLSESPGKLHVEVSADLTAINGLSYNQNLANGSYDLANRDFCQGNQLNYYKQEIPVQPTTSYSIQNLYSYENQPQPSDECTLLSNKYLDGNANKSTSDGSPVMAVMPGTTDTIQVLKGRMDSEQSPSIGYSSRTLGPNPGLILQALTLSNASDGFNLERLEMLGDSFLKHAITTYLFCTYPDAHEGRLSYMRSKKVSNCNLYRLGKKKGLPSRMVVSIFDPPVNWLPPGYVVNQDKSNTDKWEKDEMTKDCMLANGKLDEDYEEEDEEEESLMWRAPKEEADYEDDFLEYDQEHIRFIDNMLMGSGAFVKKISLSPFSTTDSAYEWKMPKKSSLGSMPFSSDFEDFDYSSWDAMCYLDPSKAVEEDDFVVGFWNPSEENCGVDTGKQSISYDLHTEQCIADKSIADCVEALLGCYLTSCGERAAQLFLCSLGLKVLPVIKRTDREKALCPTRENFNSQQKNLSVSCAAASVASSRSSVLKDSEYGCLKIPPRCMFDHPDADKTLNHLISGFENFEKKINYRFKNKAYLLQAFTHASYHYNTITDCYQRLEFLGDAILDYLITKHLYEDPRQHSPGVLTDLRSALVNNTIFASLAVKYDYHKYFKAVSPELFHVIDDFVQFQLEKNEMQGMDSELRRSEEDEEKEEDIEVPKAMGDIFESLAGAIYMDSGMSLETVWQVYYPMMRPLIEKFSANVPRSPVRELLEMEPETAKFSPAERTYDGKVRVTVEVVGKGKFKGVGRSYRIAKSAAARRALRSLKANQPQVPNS
Each line names hits and unclear results; the compound was inactive in the other large screens.

C1CN(c2nsnc2OCCOc2nsnc2N2CCOCC2)CCO1	none
CC(C)(C)/C(N)=N/S(=O)(=O)c1cc(C(F)(F)F)cc(C(F)(F)F)c1	none
CC(=O)OC[C@@H](OC(C)=O)[C@@H](OC(C)=O)[C@@H](/C=N/N=C(N)N)OC(C)=O	none
CCCCCSc1nnc2c(n1)OC(C)=Nc1ccccc1-2	none
Cc1ccccc1CN1C(=O)C(O)(CC(=O)c2cccs2)c2cc(Cl)ccc21 (configuration not stated)	Dicer inh 5.34
COc1ccc(-c2noc(CC3CCCCC3)n2)cc1OC	none
CSc1c(C#N)c(-c2cccs2)nn1C(=O)C(C)(C)C	none
CCOC(=O)CNC(=O)CSc1nc2ccccc2c(=O)[nH]1	none
COC(=O)Nc1cc(C)n(-c2ccccc2)n1	none
O=[N+]([O-])c1cc(C2SCCS2)ccc1OCc1ccc(Cl)c(Cl)c1	none
COc1ccc(CCN2C(=O)C(C)SC2c2cccnc2)cc1 (configuration not stated)	Dicer inh 4.2
CC1CN(S(=O)(=O)c2cccc(-c3cn4ccccc4n3)c2)CC(C)O1 (configuration not stated)	none
O=C1CC(c2cccs2)CC2=C1C(c1ccc(Cl)cc1)Nc1ccccc1N2 (configuration not stated)	none
CCOC(=O)c1ccc2c(c1)C1C=CCC1C(c1ccc(OC(C)=O)cc1OC(C)=O)N2 (configuration not stated)	none
Cc1cc2nccc(-c3ccc(Cl)cc3)n2n1	none
CCOC(=O)c1c(N)sc(C)c1C	none
CCOC(=O)c1sc(=S)n(-c2ccc(OC)cc2)c1N	none
Cc1ccc(C)c(NC(=O)C2Sc3nnc(C)n3NC2c2ccccc2)c1 (configuration not stated)	none
Fc1cccc(Cl)c1Cn1nnc(-c2ccccc2C(F)(F)F)n1	Dicer inh 3.1
FC(F)(F)c1cc(-c2ccc(-n3cccc3)cc2)n[nH]1	none
C=C1SC(Nc2cc(OC)cc(OC)c2)=NC1(C)C	Dicer inh 15
CN(C)/C=C/C(=O)c1cccc(Br)c1	none
CNC(=O)N(CCS(=O)(=O)c1ccc(Cl)cc1)Cc1cccs1	none
CC1=CC(C)(C)N(C(=O)CSc2nc(C)cc(C)n2)c2ccccc21	none
COc1ccccc1C1OC(=O)C[C@H]1C(=O)Oc1cccc(C(F)(F)F)c1 (some centres not stated)	none
Clc1ccc(-c2csc(N3CCN(c4ccc(Cl)cc4)CC3)n2)cc1	none
CCOc1ccc(C2c3c(oc4ccc(C)cc4c3=O)C(=O)N2c2nc(C)c(C)s2)cc1 (configuration not stated)	none
COc1ccc(OCCC(=O)NN)cc1	Dicer inh 3.3
CCOC(=O)NNC(=O)Nc1cccc(C(F)(F)F)c1	none
CCC(=O)N1c2ccccc2NC2=C(C(=O)CC(C)(C)C2)C1c1ccc2c(c1)OCO2 (configuration not stated)	none
CC1CN(c2ccccc2OC(=O)Nc2ccc(OC(F)(F)F)cc2)CC(C)O1 (configuration not stated)	none
O=C(Nc1ccc2ccccc2n1)c1ccccc1Cl	Dicer inh 3.2
O=C(NC1CCCC1)c1cc2n(n1)C(C(F)(F)F)CC(c1ccc(Br)cc1)N2 (configuration not stated)	Dicer inh 4.4
CN1C(=O)C2(/C(=C(/O)c3ccccc3)C(=O)C(=O)N2CCCN2CCOCC2)c2ccccc21 (configuration not stated)	Dicer inh 5.3
Cc1cc2ncc(C(=O)/C=C/N(C)C)c(C)n2n1	none
CCOC(=O)c1c(NC(=S)NCc2ccccc2)sc2c1CCN(C(=O)OCC)C2	Dicer inh 3.67
N#CC1=C(N)Oc2n[nH]c(-c3ccccc3)c2C1c1ccc(Cl)cc1 (configuration not stated)	none
COc1ccc(C2CC(=O)C3=C(C2)Nc2ccccc2NC3c2ccc(Cl)cc2)cc1OC (configuration not stated)	none
Cn1nc(-c2ccc(-c3ccn(S(C)(=O)=O)n3)s2)cc1C(F)(F)F	Dicer inh 4
Cc1c(C(=O)Nc2ccccc2)nn(-c2ccc(C(C)(C)C)cc2)c(=N)c1C#N	none
Cc1ccc(O)c(C2=NN3C(C2)c2ccccc2OC3c2cccnc2)c1 (configuration not stated)	none
COc1ccc(C2C3=C(CC(C)(C)CC3=O)Nc3nc4ccccc4n32)cc1 (configuration not stated)	none
CCSCCOC(=O)C1=C(C)NC2=C(C(=O)CC(c3ccccc3)C2)C1c1cccc(F)c1 (configuration not stated)	Dicer inh 3.7
C/C(=N\OC(=O)c1ccc(Cl)cc1)c1ccn(S(=O)(=O)c2ccc(Cl)cc2)c1	Dicer inh 11
c1cc2c(cc1-c1csc(-c3ccc4c(c3)OCCO4)n1)OCCCO2	none
COc1ccc2c(c1)C(C)CC(C)(C)N2C(=O)CSc1ncn[nH]1 (configuration not stated)	none
COc1ccc(CCN2C(=O)CSC2c2ccc(F)cc2)cc1OC (configuration not stated)	none
COc1cccc(C2C(C(=O)OCc3ccccc3)=C(C)NC3=C2C(=O)CC(C)(C)C3)c1OC (configuration not stated)	none
Cc1ccccc1-n1c(-c2cccnc2)noc1=O	none
Cc1c2occ(-c3ccc4c(c3)OCO4)c2cc2c1oc(=O)c1ccccc12	none
CC1(C)Cc2nc(N3CCCC3)c(C#N)cc2CO1	none
CC(C)n1c(Sc2ncc([N+](=O)[O-])s2)nc2ccccc21	none
O=C(O)c1cc2ccc3ccccc3c2s1	Dicer inh 4.1
N#Cc1ccc(C2Nc3cc(Cl)ccc3O2)cc1 (configuration not stated)	none
COc1ccc(-c2nc(COc3ccccc3Cl)nc(SC)c2C#N)cc1	none
